Assay outcomes (PubChem BioAssay)
Many of the other results were omitted from the sample, so hits are more common in it than they were.
Pf Dd2 inh: Plasmodium falciparum Dd2 growth inhibition; P. falciparum Dd2 growth, SYBR Green, 72 h; Potency, µM (titrated, usually from 28.9 µM), for inactives: at the highest dose activity, negative = inhibition, most hits filed as inhibitors; 4.3% of 120,000 active; active = well fitted inhibition curve with a large enough effect;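 also: plate controls were DMSO vehicle for no effect and reference drug for full effect; nearly all actives have a fitted effect of over 65% in size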
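Infected erythrocytes (Dd2, 0.3% parasitemia, 2.5% hematocrit final) are added to compound in RPMI-1640/Albumax II medium, grown 72 h at 37C in low oxygen, then lysed with saponin/Triton-X containing SYBR Green and read by fluorescence.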
Starred values were filed as active, the others as inactive; i = inactive; [ ] = dose if it differs, or a comment. Potency is read from the fitted curve at half-maximal effect.

SMILES	Pf Dd2 inh
Cn1ccnc1C(NC(=O)c1cn(CCN)nn1)C1CC1 (configuration not stated)	-4.9%
CN1CCN(C(=O)C2(N(C)CCc3ccccc3)Cc3ccccc3C2)CC1	1µM*
C[C@H](C(=O)NCCN1CCOCC1)C1CC[C@@]2(C)Cc3sc(CSc4ccccc4)nc3[C@@H](C)[C@@H]2[C@H]1O (some centres not stated)	i
CC(=O)N1CCC(n2c(C)cnc2C2CC2)CC1	5.9%
CCc1ccc(Oc2c(C(F)(F)F)oc3c(CN4CCN(C)CC4)c(O)ccc3c2=O)cc1	0.282µM*
N#Cc1ccc(CN2CCCCCNC(=O)[C@@H]3CCC[C@@H]32)cc1	-20.4%
COc1ccc(-c2onc(C)c2C(=O)NCCOc2ccccc2)cc1	-7.1%
CCC1CCCCN1CCNC(=O)CCc1cc2ccccc2[nH]c1=O (configuration not stated)	i
Cc1nnnn1CCC(=O)N[C@H]1CN(S(C)(=O)=O)C[C@@H]1C(C)C	1.4%
CCc1ccc(-n2c(SCc3nc(-c4cc(OC)ccc4OC)no3)nnc2-c2ccccc2)cc1	11.2µM*
O=C(Cn1nc(-c2ccc(Cl)cc2)c2ccccc2c1=O)Nc1cccc(Br)c1	-8.2%
CC(C)Nc1ccc2nnc(C3CCC3)n2n1	92.5%
COCCNc1nc2cc(-c3nc(-c4cccnn4)no3)ccc2n1C	6.31µM*
O=C(c1cc2cc(F)ccc2[nH]1)N1CCC(CO)(CCCc2ccccc2)CC1	-12.7%
CC(C)[C@@H](N)C(=O)N1CCC2(CC1)Nc1ccccc1NC2=O	-9.9%
N#Cc1cccc(NC(=S)N[C@H]2CO[C@H]3[C@@H]2OC[C@@H]3n2nnnc2Oc2cccc(N3CCOCC3)c2)c1	8.91µM*
CC1CCCN(Cc2c(O)ccc3c(=O)c(Oc4ccccc4Cl)c(C(F)(F)F)oc23)C1 (configuration not stated)	0.891µM*
CCn1nccc1C(=O)N1CCC(N2C(=O)C3(CCCCC3)C2c2ccncc2)CC1 (configuration not stated)	i
CN(C)c1ccc(-c2ccnc(N[C@H]3CO[C@H]4[C@@H]3OC[C@H]4OC(=O)NCc3ccccc3)n2)cc1	i
O=C(CCC1N=C2c3ccccc3N=C(SCC(=O)NCCc3ccccc3)N2C1=O)NCc1ccc(F)cc1 (configuration not stated)	-19.4%
Cc1cccc(C2N3CC4(C(C)C)CN2CC(C(C)C)(C3)C4=O)c1 (configuration not stated)	-19.1%
C=CCCC(CN1CCOCC1)Oc1ccc(-c2ccccc2)nn1 (configuration not stated)	-12.1%
Cc1ccc(-c2nnc(C3CN(C(=O)c4ccco4)CC34CCOCC4)o2)cc1 (configuration not stated)	i
CC(C)N1CCN(C2CCOC3(CCN(C(=O)C4CC4)CC3)C2)CC1 (configuration not stated)	16.2%
Cc1noc2c(NC3CCC(O)CC3)cc(-c3ccc(Cl)cc3)nc12 (configuration not stated)	i
SMILES	Pf Dd2 inh
O=C(Cc1ccccc1)N1CCC2(CC1)CN(c1ccncn1)CC2CO (configuration not stated)	i
CCCCc1ncc(CN2CCCC(c3cccc(C(=O)O)c3)C2)[nH]1 (configuration not stated)	-2.4%
COc1ccc(-n2nc(C)c([C@H]3C=C[C@@H](OC(=O)N[C@H](C)c4ccccc4)C3)c2C)cc1	7.94µM*
O=C1CC2(CCN(CC3CC3)CC2)Oc2ccccc21	i
O=C1NCCCCCCN(C(=O)C2CC2)[C@H]2C[C@H](C(=O)N3CCc4ccccc4C3)C[C@@H]12	i
Cc1nc2c(c(-c3ccc(O)cc3)n1)CN(C(=O)c1ccccc1)CC2	i
CS(=O)(=O)N1CCC(c2nccn2Cc2ccncc2)CC1	17.7%
CS(=O)(=O)N1CCCC1c1noc(CCC(=O)N2CC=C(c3ccccc3)CC2)n1 (configuration not stated)	i
CN[C@H](C(=O)N[C@@H]1C=C(C(=O)N[C@H]2CCCNC2=O)C[C@@H](O)[C@@H]1O)C(C)C	17.1%[44.1 µM]
O=C(c1ccccc1)N1CC[C@H](c2nc3ccc(F)cc3[nH]2)C1	-9.4%[44.1 µM]
Cc1oc(C(O)c2cncnc2)nc1C(=O)Nc1ccc(N2CCOCC2)cc1 (configuration not stated)	-0.8%[44.1 µM]
O=C(NC1CCN(Cc2ccccc2)CC1)C1CCCN(c2cnn(Cc3ccccc3)c(=O)c2)C1 (configuration not stated)	-27.0%
CCOCCCNC(=O)C(c1ccccc1)N1Cc2ccccc2C1=O (configuration not stated)	i
CCc1ccccc1NC(=O)CSc1nc2n[nH]c(C)c2c(=N)n1-c1cccc(C)c1	-10.3%
O=[N+]([O-])c1ccccc1CN1C[C@H](O)C[C@H]1c1nc(Cc2ccc(F)cc2Cl)no1	i
COC(=O)N1CCC2(C1)N=C(c1ccccn1)C(=O)N2 (configuration not stated)	i
COc1ccc(S(=O)(=O)N2Cc3ccccc3CC2C(=O)Nc2cc(Cl)ccc2Cl)cc1 (configuration not stated)	10µM*
Cc1ccc(C(=O)N2CCc3sc(C(=O)O)cc3C2)cc1	17.7%
O=S(=O)(Nc1ncc(CN2CC[C@H]3CNC[C@H]32)cn1)c1ccccc1	-3.9%
CS(=O)(=O)CCc1nc(-c2ccco2)nn1-c1cccc(F)c1	23.2%
Cc1nc2c(c(-c3ccc(O)cc3)n1)CN(Cc1ccc(C(F)(F)F)cc1)CC2	-3.0%
COc1cccc(CC(=O)N2CCCC3(C2)NC(=O)N(Cc2ccc(Cl)cc2)C3=O)c1 (configuration not stated)	i
O=C(CCCc1ccccc1)N1CCCC1c1noc(COc2ccc(F)cc2)n1 (configuration not stated)	-28.1%
Cc1noc(-c2ccn3c(CNC(=O)c4cc(Cl)ccc4F)nnc3c2)n1	12.6%
CC(=O)N1CCc2nc(-c3ccc(Cl)cc3)nc(-c3ccccc3)c2C1	-16.1%
SMILES	Pf Dd2 inh
CCOC(=O)c1ccc2c(c1)N(Cc1ccccc1)C(=O)c1ccccc1S2	-12.8%
O=C(Cc1c[nH]c2ncc(-c3ccsc3)cc12)NCc1cccnc1	i
CCOc1ccc(C2=C(C(C)=O)Sc3nnc(C)n3N2C(C)=O)cc1	1.12µM*
COc1ccc2nc(C[C@@H]3C[C@@H](C(C)C)[C@H](CNC(=O)CCCC(=O)O)C=C3C)[nH]c2c1	-12.3%
CC1(CCCCc2ccccc2)COc2ccc(C(=O)NC3CC3)cc2N1 (configuration not stated)	-32.4%[44.1 µM]
COc1ccc(Br)cc1CNC(=O)c1ccc2c(c1)N(Cc1ccc(C)cc1)CCS2	-0.7%
COCC1CN(C(C)=O)CC12CCN(C(=O)COc1cccc(C)c1)CC2 (configuration not stated)	i
COCCc1noc(C2CN(C(=O)c3cn(C)cn3)C2)n1	10.6%
CN1CCOc2c(C(=O)NCc3cccnc3)cc(-c3ccccc3)cc21	i
CCc1ccc(Nc2nc(-c3cc4cccc(OC)c4oc3=O)c(CC)s2)cc1	11.2µM*
O=C(N[C@H]1[C@H]2CCO[C@H]2[C@@H]1N1CCCCC1)c1ccccc1-c1nn[nH]n1	-6.5%
Cc1[nH]c2ccccc2c1C1(O)C(=O)N(Cc2ccccc2)c2ccc(Cl)cc21 (configuration not stated)	10µM*
CN(C)c1cccc(C(=O)N2CCC(c3c[nH]c4ccccc34)(c3c[nH]c4ccccc34)CC2)c1	3.98µM*
Cc1noc([C@@H](C)NC(=O)Nc2cccnc2)c1C(=O)O	-4.5%[44.1 µM]
CC(C)C(=O)Nc1ccc2nc(SCC(=O)N3CCOCC3)sc2c1	5.1%
O=C(C1CCCC1)N1CC2(CCCN(Cc3ccc(Cl)cc3)C2)Cc2ccccc21 (configuration not stated)	12.6µM*
